Drawing on PubChem BioAssay AID2012 (Sanford-Burnham Center for Chemical Genomics, 2009), this text covers inhibition for 43 compounds.

This assay concerns the target Eukaryotic translation initiation factor 4H (Homo sapiens) (UniProt Q15056). In words: eIF4H binding inhibition – biochemical, uHTS, fluorescence polarization, translation initiation inhibitor project, primary screen (AID 2012).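 Also: calls also rest on retests at 20 µM and on dose response follow-up.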 The settings on record: eIF4H fluorescence polarization binding assay, stronger effect = higher value. In general terms: Polarisation of emitted light reports the rotation of a fluorescent probe.

Each structure is given as a SMILES string. Hit rate of the full screen: of about 290,000 compounds, about 2,700 (0.93%) were called active. This is one part of a sample in which actives are shown more often than they occur. No rule for the calls is given here.

Consider `Cc1cc(C)n(Cc2cnc(N3CCOCC3)s2)n1`, for which the inhibition (as a rule, the relative decrease from the control value, in per cent) (at 35 µM) was -7.9% (active) and the inhibition (confirmation average, at 20 µM) came to 107%. Consider `Cc1c(CC(=O)NCCCCCC(=O)O)c(=O)oc2cc3occ(-c4ccccc4)c3cc12`, for which the inhibition (at 35 µM) is 6% (inactive).

For the compound `Cc1cccc(NC(=O)c2sc3nc4c(c(-c5ccco5)c3c2N)CCC4)c1`, the inhibition runs as follows: (at 35 µM) 82.9% (active); (confirmation average, at 20 µM) 90.9%. Take `NC(=O)c1c(NC(=O)c2ccccc2)sc2c1CCCC2`: the inhibition (at 35 µM) is -0.5% (inactive). Take `Cc1ccc(CNC(=O)CCS(=O)(=O)c2ccc3c(c2)CC(C)N3C(=O)C2CC2)o1` (configuration not stated): the inhibition (at 35 µM) is -4.8% (inactive).

Turning to `COc1ccccc1C(=O)N/C(=C/c1ccc2c(c1)OCO2)C(=O)Nc1cccc(C(=O)O)c1`, the inhibition (at 35 µM) was -11.5% (inactive). Same read-out and setting: then `COc1cc(CC(=O)NCc2cccs2)cc(OC)c1OC`, with -15% (inactive). As for `Oc1cccc(/C=N/Nc2ccc(Cl)nn2)c1O`, the inhibition (at 35 µM) is 24.2% (inactive).

Regarding `CN(C(=O)CN1C(=O)CCSc2ccc(S(=O)(=O)N3CCCC3)cc21)c1ccccc1`, where the note is “at 35 µM”, the inhibition was -3.2% (inactive). With `CCOc1ncccc1C(=O)NCCc1ccc(OC)cc1`, the inhibition (at 35 µM) was -1.9% (inactive). On the same count and under the same terms, then `COc1ccc(Br)cc1/C=N/NC(=O)c1cccc(S(=O)(=O)N2CCOCC2)c1`, with -3.8% (inactive). On to `COc1cccc(CC(=O)Nc2nc(-c3ccc(OC)c(OC)c3)cs2)c1`, for which the inhibition (at 35 µM) is 6.8% (inactive). `O=C(COC(=O)c1cnc(Cl)c(Cl)c1)NCc1ccco1`: under “at 35 µM”, the inhibition is -1.2% (inactive). As for `O=C(/C=C/c1ccco1)Nc1cccc(-c2nc3ccccc3[nH]2)c1`, under “at 35 µM”, the inhibition is -7.2% (inactive). In the case of `COc1ccccc1NC(=S)N1CCN(c2ccc(F)cc2)CC1`, the inhibition (at 35 µM) is -0.9% (inactive). For the compound `O=C(NCc1ccccn1)c1cc(-c2ccccc2Cl)on1`, the inhibition (at 35 µM) was -3.2% (inactive). For the compound `COc1ccc(Nc2cc(Cl)ccc2C(=O)O)cn1`, the inhibition is 96.9% (active) (at 35 µM) and 74% (confirmation average, at 20 µM).

Turning to `CS(=O)(=O)C1=NN2C(=N)/C(=C\c3ccc(OCCOc4ccccc4)cc3)C(=O)N=C2S1`, the inhibition (at 35 µM) was 16.1% (inactive). Same read-out and setting: in the case of `O=c1c(-c2cccc(Cl)c2)c[nH]n1-c1ccccc1` it was 4.3% (inactive); in that of `CC(C)c1ccc(OCC(O)CN2CCN(c3ccccn3)CC2)cc1` (configuration not stated), -9.3% (inactive). Regarding `COc1cccc(OC)c1C(=O)Nc1c(C(=O)N2CCN(c3ccccn3)CC2)oc2ccccc12`, the inhibition (at 35 µM) is -10.2% (inactive).

Take `Cc1cc(=O)n2[nH]c(-c3sccc3-n3c(C)ccc3C)cc2n1`: the inhibition by setting is: (at 35 µM) 93.9% (active); (confirmation average, at 20 µM) 97.8%. In the case of `Cc1ccc(OCC(=O)NC(C)c2ccccc2)c([N+](=O)[O-])n1` (configuration not stated), the inhibition was -4.1% (inactive) (at 35 µM) and -2.8% (confirmation average, at 20 µM). Consider `C#CCOc1ccccc1/C=C1/C(=O)ON=C1C`, for which the inhibition (at 35 µM) is -20.1% (inactive).

As to `Cn1cc(/C=C/c2nc3ccccc3c(=O)n2-c2cccc([N+](=O)[O-])c2)c2ccccc21`, the inhibition (at 35 µM) is -2.7% (inactive). As to `NS(=O)(=O)c1ccc(NC(=O)COC(=O)c2ccc(Cl)nc2)cc1`, the inhibition (at 35 µM) was 7.6% (inactive). As for `COc1cc2c(cc1OC)CN(C(=O)c1cc(S(=O)(=O)N3CCCCC3)ccc1Cl)CC2`, the inhibition (at 35 µM) was -13.7% (inactive). Take `O=S(=O)(Oc1ccccc1C(=S)N1CCOCC1)c1ccc(Cl)cc1`: the inhibition (at 35 µM) is 1% (inactive).

`CN1/C(=C\C=C2\N=C(c3ccc(F)cc3)OC2=O)C(C)(C)c2ccccc21`: the inhibition is, setting by setting: (at 35 µM) 128% (active); (confirmation average, at 20 µM) 97%.

In the case of `CC(=O)N1c2ccc(S(=O)(=O)N(C)CC(=O)N(C)Cc3ccccc3)cc2CC1C` (configuration not stated), the inhibition (at 35 µM) is 2.8% (inactive). Turning to `Cc1ccc(NC(=O)/C(=C\c2ccccc2)NC(=O)c2ccco2)cc1`, for the setting “at 35 µM”, the inhibition was 3.5% (inactive). For the compound `Cc1ccc(-n2c(C)cc(C(=O)CN3C(=O)C(=O)N(C4CCCC4)C3=O)c2C)cc1`, the inhibition (at 35 µM) is 1.2% (inactive). On to `NS(=O)(=O)c1ccc(NC(=O)COC(=O)c2ccco2)cc1`, for which the inhibition was -10.4% (active) (at 35 µM) and 80.1% (confirmation average, at 20 µM). As for `COc1ccc(C)cc1-n1nnnc1SCC(=O)c1cc(C)n(Cc2ccco2)c1C`, the inhibition (at 35 µM) is 64.8% (active).

For `Cc1ccc(CNC(=O)CCN2C(=O)[C@@H]3Cc4ccccc4CN3C2=O)cc1`, the inhibition (at 35 µM) is -3.4% (inactive). On to `COC(=O)COc1ccc2c(=O)c(Oc3ccccc3Br)coc2c1`, for which the inhibition (at 35 µM) was 5.6% (inactive). On to `CC(C)CN(CC(C)C)C(=O)CN1c2cccc3cccc(c23)S1(=O)=O`, for which the inhibition (at 35 µM) is -14.9% (inactive). On to `O=S1(=O)CCN(Cc2ccccc2Cl)CC1`, for which the inhibition is 56.9% (active) (at 35 µM) and 81.5% (confirmation average, at 20 µM). With `Cc1cc(NC(=O)[C@H](C)NC(=O)c2ccco2)ccc1Br`, the inhibition (at 35 µM) was -0.5% (inactive). Consider `Cc1cccc(N=C2NC(=O)/C(=C/c3cn(C)c4ccccc34)S2)c1`, for which the inhibition (at 35 µM) is 2.5% (inactive). Regarding `O=C(CC12CC3CC(CC(C3)C1)C2)NCc1ccco1`, the inhibition (at 35 µM) is -1% (inactive). For `COc1ccc(-c2nonc2NC(=O)c2oc3ccc(F)cc3c2C)cc1OC`, for the setting “at 35 µM”, the inhibition was -3.8% (inactive). Regarding `COC(=O)c1ccc(COc2ccc(/C=C/C(=O)c3ccc(OC)c(CSCC(=O)O)c3)cc2OC)cc1`, the inhibition (at 35 µM) was 81% (active) and the inhibition (confirmation average, at 20 µM) was 68.7%.
